Data published in PubChem BioAssay (NCATS).
Results filed as inconclusive are left out. Activity calls are given as the source filed them. Unless noted, calls follow the shape of the dose curve; as a rule, active = well fitted curve in the direction sought with a large enough effect; inconclusive = small, poorly fitted or top-dose-only effect, or another doubt; inactive = no such curve, though single readings can be large; an effect the other way counts as inactive or inconclusive.

What was measured:
[1] = biological target: Bile acid receptor (Homo sapiens) (UniProt Q96RI1); experiment: qHTS assay for small molecule antagonists of farnesoid X receptor signaling (AID 588526; calls by dose curve; also: % is scaled to controls: 0 for no effect and ±100 for the full control effect)
Summary of the method: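 Beta-lactamase reporter antagonist mode: HEK293T FXR-UAS-bla cells, titrated compound, CDCA stimulation, 16 h 37 C, CCF4 dye 2 h RT. Data normalized to CDCA 50 uM and DMSO; Hill-fit IC50.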

[2] = biological target: Glucocorticoid receptor (Homo sapiens) (UniProt P04150); experiment: qHTS assay for small molecule agonists of glucocorticoid receptor signaling (AID 588532; active = well fitted curve in the direction sought with a large enough effect in the signal ratio, with a control signal flat; the % refers to the signal ratio;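 also: 100% = dexamethasone at 0.1 µM and 0% = DMSO only wells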); conditions: HeLa MMTV-bla, beta-lactamase ratio, agonist, 18 h; stronger effect = higher value; percent of dexamethasone control, DMSO zero
Summary of the method: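 Agonist-mode qHTS: GRE-driven beta-lactamase in HeLa cells exposed 18 h to titrated compounds (up to 92 uM), then CCF4 ratio read after 2 h at RT; Hill-fitted EC50, efficacy relative to 0.1 uM dexamethasone.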

[3] = biological target: Glucocorticoid receptor (Homo sapiens) (UniProt P04150); experiment: qHTS assay for small molecule antagonists of glucocorticoid receptor signaling (AID 588533; active = well fitted inhibition curve with a large enough effect in the signal ratio, with a control signal flat, not every such curve was filed as active; the % refers to the signal ratio;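 also: cells stimulated with 2 nM dexamethasone as agonist; % is scaled to controls: 0 for no effect and ±100 for the full control effect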)
Summary of the method: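 Antagonist-mode qHTS: compound titrations added to GRE-bla HeLa cells, then dexamethasone 2 nM final; 18 h, 37 C. CCF4 FRET fluorescence normalized to dexamethasone and DMSO; IC50 from Hill fit.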

[4] = biological target: Peroxisome proliferator-activated receptor gamma (Homo sapiens) (UniProt P37231); experiment: qHTS assay for small molecule agonists of peroxisome proliferator-activated receptor gamma signaling (AID 588536; active = well fitted curve in the direction sought with a large enough effect in the signal ratio, with a control signal flat, not every such curve was filed as active; the % refers to the signal ratio;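 also: 0% = DMSO basal wells and 100% = rosiglitazone at 2 µM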)
Summary of the method: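 HEK293 UAS-bla reporter line, 1% charcoal/dextran FBS; titration, 16 h, 37 C; CCF4 loading 2 h RT; fluorescence 460/530 nm. Normalized to rosiglitazone 2 uM = 100%, DMSO = 0%.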

[5] = biological target: Vitamin D3 receptor (Homo sapiens) (UniProt P11473); experiment: qHTS assay for small molecule antagonists of vitamin D receptor signaling (AID 588541; calls by dose curve;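 also: receptor activated by calcitriol during compound treatment; series mostly up to about 77 µM; % is scaled to controls: 0 for no effect and ±100 for the full control effect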)
Summary of the method: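 Antagonist-mode beta-lactamase reporter assay: HEK293T VDR-UAS-bla cells were exposed to titrated compound alongside 1-alpha,25-dihydroxyvitamin D3 at 3 nM final for 16 h. Values were normalized to the 50 nM agonist control and DMSO basal, with IC50 and efficacy from Hill equation fits.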

[6] = qHTS assay for small molecule agonists of retinoid X receptor alpha signaling (AID 588544; calls by dose curve;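 as to activation: 0% = DMSO basal wells and 100% = reference agonist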); conditions: HEK293T RXRa-UAS-bla, beta-lactamase reporter, 18 h; 530 nm emission
[7] = biological target: Retinoic acid receptor RXR-alpha (Homo sapiens) (UniProt P19793); experiment: as above
[8] = biological target: Thyroid hormone receptor beta (Homo sapiens) (UniProt P10828); experiment: qHTS assay for small molecule agonists of thyroid hormone receptor beta signaling (AID 588545; calls by dose curve;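 also: 0% = DMSO only and 100% = 10 nM T3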)
Summary of the method: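 TR-UAS-bla-GripTite HEK 293 cells in medium with 2% charcoal/dextran FBS, 0.1 mM NEAA and 1 mM sodium pyruvate were treated with titrated compounds for 18 hrs at 37 C. Beta-lactamase reporter was read with CCF4 dye (ex 405, em 460/530 nm); EC50 from Hill fits.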

[9] = qHTS assay for small molecule antagonists of retinoid X receptor alpha signaling (AID 588546; active = well fitted inhibition curve with a large enough effect in the signal ratio, with a control signal flat, not every such curve was filed as active; the % refers to the signal ratio;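 also: cells stimulated with 9-cis-retinoic acid as agonist; % is scaled to controls: 0 for no effect and ±100 for the full control effect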); conditions: HEK293T RXRa-UAS-bla, beta-lactamase ratio, antagonist mode; measured here: W530 green channel, cytotoxicity proxy
Summary of the method: (§1)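 Beta-lactamase reporter inhibition, read as CCF4 fluorescence ratio (ex 405, em 460/530 nm) after 2 h at RT. HEK293T UAS-bla cells, 2500/well, were stimulated with 9-cis-RA at 500 or 100 nM final alongside test compound for 18 h at 37 C.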

[10] = biological target: Retinoic acid receptor RXR-alpha (Homo sapiens) (UniProt P19793); experiment: as above; conditions: HEK293T RXRa-UAS-bla, beta-lactamase ratio, antagonist mode
Summary of the method: as §1

[11] = biological target: Thyroid hormone receptor beta (Homo sapiens) (UniProt P10828); experiment: qHTS assay for small molecule antagonists of thyroid hormone receptor beta signaling (AID 588547; active = well fitted inhibition curve with a large enough effect in the signal ratio, with a control signal flat, not every such curve was filed as active; the % refers to the signal ratio); conditions: TR-UAS-bla HEK293, beta-lactamase ratio, antagonist mode, 18 h
Summary of the method: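 Inhibition of T3-driven (0.4nM final) beta-lactamase reporter activity was measured over 0.59 nM to 92 uM compound after 18 h at 37 C. The cells were GripTite HEK293 TR-UAS-bla in charcoal/dextran-stripped serum, with CCF4 ratio read-out and IC50 from Hill fits.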

[12] = S16 Schwann cell viability assay (CellTiter-Glo assay) (AID 624031);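 also: cellular ATP luminescence as a viability measure; series mostly up to about 58 µM; plate controls were DMSO-treated cells for no effect and cell-free wells for full effect; nearly all actives have a fitted effect of over 70% in size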
Summary of the method: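 Luminescent ATP read-out (CellTiter-Glo) after 24 h compound exposure of native S16 rat Schwann cells at 37 °C. Signals were normalized between cell-free wells and DMSO-treated cells, set as 0% activity.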

[13] = S16 Schwann cell PMP22 intronic element firefly luciferase assay (AID 624032);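 also: series mostly up to about 58 µM; plate controls were DMSO for no effect and PTC124 positive control mean for full effect; nearly all actives have a fitted effect of over 30% in size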
Summary of the method: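 Luciferase reporter of PMP22 intronic-element expression in stably transfected S16 rat Schwann cells, read by ONE-Glo luminescence after 24 h compound exposure at 37 C. Activity scaled between DMSO (0%) and positive-control PTC124; concentration-effect curves quality-classified.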

[14] = biological target: Voltage-gated inwardly rectifying potassium channel KCNH2 (Homo sapiens) (UniProt Q12809); experiment: qHTS Assay for Small Molecule Inhibitors of the Human hERG Channel Activity (AID 588834);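 also: lower thallium flux fluorescence means stronger hERG block; nearly all actives have a fitted effect of over 50% in size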; also: potency is read from the fitted curve at half-maximal effect
Summary of the method: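 Kinetic FDSS fluorescence; U2OS + hERG BacMam (~100 virus particles/cell); FluxOR Tl+ flux; ~10 min cpd; AC50 (Hill).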

[15] = biological target: Luciferin 4-monooxygenase (Photinus pyralis) (UniProt P08659); experiment: Biochemical firefly luciferase enzyme assay for NPC (AID 624030);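 also: purified P. pyralis luciferase at 10 nM with luciferin and ATP substrate; series mostly up to about 59 µM; 0% = DMSO and -100% = full luciferase inhibition by PTC124 control; nearly all actives have a fitted effect of over 70% in size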
Summary of the method: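 Direct inhibition of firefly luciferase enzyme (10 nM final, 50 mM Tris Acetate) assessed by luminescence within 5 minutes. Percent activity scaled between DMSO and PTC124 positive control, with concentration-effect curves classified by fit quality and response.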

[16] = S16 Schwann cell PMP22 intronic element beta-lactamase assay (AID 624044; calls by dose curve;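 also: 0% = DMSO and -100% = potassium clavulanate positive control; nearly all actives have a fitted effect of over 15% in size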)
Summary of the method: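 Rat S16 Schwann cells with beta-Lac driven by a PMP22 intronic element, compound-treated 24 h at 37 °C. LiveBLAzer FRET B/G read: 460 nm normalized to potassium clavulanate vs DMSO; 535 nm FRET as viability; concentration-effect curves classified.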

[17] = biological target: Peroxisome proliferator-activated receptor gamma (Homo sapiens) (UniProt P37231); experiment: qHTS assay for small molecule antagonists of peroxisome proliferator-activated receptor gamma signaling (AID 588537; active = well fitted inhibition curve with a large enough effect in the signal ratio, with a control signal flat, not every such curve was filed as active; the % refers to the signal ratio;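 also: reporter cells co-stimulated with 50 nM rosiglitazone agonist during compound treatment; % of control where 0% means no effect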)
Summary of the method: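 Antagonist mode, beta-lactamase reporter in HEK293; charcoal/dextran FBS 1%; 3000 cells/well, 37 C 6-6.5 h; cpd titration + rosiglitazone 50 nM final, 16 h 37 C; CCF4, 2 h RT; 460/530 nm; Hill fit → IC50, efficacy.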

[18] = biological target: Glutaminase kidney isoform, mitochondrial (Homo sapiens) (UniProt O94925); experiment: qHTS for Inhibitors of Glutaminase (GLS): LOPAC Validation (AID 624146);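 also: glutamate product detected by oxidase and peroxidase coupled Amplex red fluorescence gain; series mostly up to about 46 µM; % is scaled to controls: 0 for no effect and ±100 for the full control effect; nearly all actives have a fitted effect of over 60% in size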
Summary of the method: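 Read-out is an Amplex red fluorescence increase coupled through glutamate oxidase and HRP, measured before and after 30 min room-temperature incubation. hKGA is in 45 mM KH2PO4 (pH 8.2) with 0.02% Tween-20; glutamine added as 1mM solution.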

[19] = qHTS assay for small molecule antagonists of peroxisome proliferator-activated receptor delta signaling (AID 588535; active = well fitted inhibition curve with a large enough effect in the signal ratio, with a control signal flat, not every such curve was filed as active; the % refers to the signal ratio;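 as to max response: cells co-treated with a PPAR-delta agonist as stimulator during compound exposure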); conditions: HEK293T PPARd-UAS-bla, beta-lactamase FRET ratio, 18 h; 460 nm channel
Summary of the method: (§2)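 HEK293T PPAR-delta-UAS-bla cells, 4000/well, 2% charcoal/dextran FBS; 5 h 37 C; cpd titration; 18 h 37 C; CCF4 2 h RT; FI 460/530 nm; Hill fit → IC50, efficacy.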

[20] = biological target: Peroxisome proliferator-activated receptor delta (Homo sapiens) (UniProt Q03181); experiment: as above
Summary of the method: as §2

Sequence of Luciferin 4-monooxygenase (Photinus pyralis) (P08659 whole entry, looked up): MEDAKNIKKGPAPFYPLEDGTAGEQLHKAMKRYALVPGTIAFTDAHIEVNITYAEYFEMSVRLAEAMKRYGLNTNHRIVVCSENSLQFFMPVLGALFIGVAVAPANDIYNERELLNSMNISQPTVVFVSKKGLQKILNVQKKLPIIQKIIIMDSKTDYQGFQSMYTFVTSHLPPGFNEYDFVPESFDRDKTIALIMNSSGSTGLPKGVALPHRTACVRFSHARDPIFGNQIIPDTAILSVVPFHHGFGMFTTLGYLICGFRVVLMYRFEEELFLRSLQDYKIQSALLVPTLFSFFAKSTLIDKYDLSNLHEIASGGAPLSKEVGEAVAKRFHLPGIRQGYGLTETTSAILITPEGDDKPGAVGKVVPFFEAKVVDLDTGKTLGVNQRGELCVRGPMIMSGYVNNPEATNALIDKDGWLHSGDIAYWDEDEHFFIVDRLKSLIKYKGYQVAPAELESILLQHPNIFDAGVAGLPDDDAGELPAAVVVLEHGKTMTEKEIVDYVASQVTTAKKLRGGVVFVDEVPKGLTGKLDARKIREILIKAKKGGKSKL
Sequence of Voltage-gated inwardly rectifying potassium channel KCNH2 (Homo sapiens) (Q12809 whole entry, looked up): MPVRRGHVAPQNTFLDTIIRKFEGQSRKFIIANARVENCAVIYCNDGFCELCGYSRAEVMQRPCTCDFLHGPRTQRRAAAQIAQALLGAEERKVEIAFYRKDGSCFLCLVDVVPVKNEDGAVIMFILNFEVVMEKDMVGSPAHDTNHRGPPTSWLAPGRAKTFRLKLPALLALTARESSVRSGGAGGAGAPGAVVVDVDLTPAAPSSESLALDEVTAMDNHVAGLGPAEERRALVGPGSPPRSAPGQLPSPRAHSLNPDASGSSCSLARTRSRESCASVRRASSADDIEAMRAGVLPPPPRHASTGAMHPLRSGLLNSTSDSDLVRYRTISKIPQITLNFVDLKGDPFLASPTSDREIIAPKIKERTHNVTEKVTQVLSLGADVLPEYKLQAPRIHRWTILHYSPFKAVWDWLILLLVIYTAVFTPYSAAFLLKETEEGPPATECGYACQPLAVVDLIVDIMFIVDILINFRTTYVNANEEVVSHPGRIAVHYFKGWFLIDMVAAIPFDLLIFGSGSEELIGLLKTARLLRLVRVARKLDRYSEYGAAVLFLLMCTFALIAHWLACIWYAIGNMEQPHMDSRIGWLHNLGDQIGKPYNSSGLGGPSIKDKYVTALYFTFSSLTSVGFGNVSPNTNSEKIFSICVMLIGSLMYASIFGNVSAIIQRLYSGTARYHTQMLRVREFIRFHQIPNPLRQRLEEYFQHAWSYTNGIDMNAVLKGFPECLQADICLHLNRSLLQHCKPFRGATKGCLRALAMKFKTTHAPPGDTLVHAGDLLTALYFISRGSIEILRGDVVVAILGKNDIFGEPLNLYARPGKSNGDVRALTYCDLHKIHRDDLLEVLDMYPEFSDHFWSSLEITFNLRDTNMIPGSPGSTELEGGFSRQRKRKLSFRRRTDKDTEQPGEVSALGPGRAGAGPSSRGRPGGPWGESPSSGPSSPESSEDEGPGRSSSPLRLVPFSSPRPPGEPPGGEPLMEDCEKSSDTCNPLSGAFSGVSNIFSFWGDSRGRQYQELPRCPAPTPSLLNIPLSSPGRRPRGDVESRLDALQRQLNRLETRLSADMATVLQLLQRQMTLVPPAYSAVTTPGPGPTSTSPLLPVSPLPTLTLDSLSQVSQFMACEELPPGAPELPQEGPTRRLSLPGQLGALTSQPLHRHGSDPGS
Sequence of Retinoic acid receptor RXR-alpha (Homo sapiens) (P19793 whole entry, looked up): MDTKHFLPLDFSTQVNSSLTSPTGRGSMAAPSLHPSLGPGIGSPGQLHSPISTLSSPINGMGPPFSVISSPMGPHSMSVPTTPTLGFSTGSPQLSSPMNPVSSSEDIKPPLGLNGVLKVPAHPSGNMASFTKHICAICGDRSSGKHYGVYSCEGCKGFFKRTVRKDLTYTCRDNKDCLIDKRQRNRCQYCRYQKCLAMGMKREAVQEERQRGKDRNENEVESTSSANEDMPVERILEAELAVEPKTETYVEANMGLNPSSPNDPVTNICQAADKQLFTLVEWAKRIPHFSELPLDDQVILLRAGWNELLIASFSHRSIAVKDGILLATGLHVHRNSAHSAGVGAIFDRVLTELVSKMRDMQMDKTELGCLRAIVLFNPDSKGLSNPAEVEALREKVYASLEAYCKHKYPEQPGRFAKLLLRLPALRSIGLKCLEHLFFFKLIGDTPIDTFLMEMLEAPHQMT
Sequence of Thyroid hormone receptor beta (Homo sapiens) (P10828 whole entry, looked up): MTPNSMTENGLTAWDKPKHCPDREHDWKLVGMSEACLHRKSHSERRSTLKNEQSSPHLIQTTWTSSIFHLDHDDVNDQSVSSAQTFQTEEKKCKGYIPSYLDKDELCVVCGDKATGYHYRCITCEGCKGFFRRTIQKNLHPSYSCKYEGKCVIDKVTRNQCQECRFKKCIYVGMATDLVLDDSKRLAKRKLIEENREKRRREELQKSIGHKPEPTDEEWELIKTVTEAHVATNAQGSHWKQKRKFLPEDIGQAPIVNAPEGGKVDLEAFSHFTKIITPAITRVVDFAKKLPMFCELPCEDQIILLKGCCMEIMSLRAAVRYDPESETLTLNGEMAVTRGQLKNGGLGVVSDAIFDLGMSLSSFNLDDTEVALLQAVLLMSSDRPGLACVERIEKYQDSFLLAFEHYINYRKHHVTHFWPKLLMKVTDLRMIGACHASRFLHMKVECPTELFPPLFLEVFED
Sequence of Peroxisome proliferator-activated receptor gamma (Homo sapiens) (P37231 whole entry, looked up): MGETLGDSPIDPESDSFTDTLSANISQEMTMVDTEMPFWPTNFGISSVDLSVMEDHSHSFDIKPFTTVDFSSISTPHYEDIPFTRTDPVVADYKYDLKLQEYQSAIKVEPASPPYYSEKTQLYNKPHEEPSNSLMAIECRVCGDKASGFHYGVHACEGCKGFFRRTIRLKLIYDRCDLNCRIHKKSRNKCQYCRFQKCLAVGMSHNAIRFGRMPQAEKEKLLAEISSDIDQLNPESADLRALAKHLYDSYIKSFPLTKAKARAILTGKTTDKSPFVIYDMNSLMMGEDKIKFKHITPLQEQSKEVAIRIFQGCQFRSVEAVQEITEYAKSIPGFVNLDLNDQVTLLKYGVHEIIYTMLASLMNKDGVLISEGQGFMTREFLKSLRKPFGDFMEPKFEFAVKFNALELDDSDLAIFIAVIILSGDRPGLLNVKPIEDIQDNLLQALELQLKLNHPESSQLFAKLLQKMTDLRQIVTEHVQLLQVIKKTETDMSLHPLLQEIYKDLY
Sequence of Glucocorticoid receptor (Homo sapiens) (P04150 whole entry, looked up): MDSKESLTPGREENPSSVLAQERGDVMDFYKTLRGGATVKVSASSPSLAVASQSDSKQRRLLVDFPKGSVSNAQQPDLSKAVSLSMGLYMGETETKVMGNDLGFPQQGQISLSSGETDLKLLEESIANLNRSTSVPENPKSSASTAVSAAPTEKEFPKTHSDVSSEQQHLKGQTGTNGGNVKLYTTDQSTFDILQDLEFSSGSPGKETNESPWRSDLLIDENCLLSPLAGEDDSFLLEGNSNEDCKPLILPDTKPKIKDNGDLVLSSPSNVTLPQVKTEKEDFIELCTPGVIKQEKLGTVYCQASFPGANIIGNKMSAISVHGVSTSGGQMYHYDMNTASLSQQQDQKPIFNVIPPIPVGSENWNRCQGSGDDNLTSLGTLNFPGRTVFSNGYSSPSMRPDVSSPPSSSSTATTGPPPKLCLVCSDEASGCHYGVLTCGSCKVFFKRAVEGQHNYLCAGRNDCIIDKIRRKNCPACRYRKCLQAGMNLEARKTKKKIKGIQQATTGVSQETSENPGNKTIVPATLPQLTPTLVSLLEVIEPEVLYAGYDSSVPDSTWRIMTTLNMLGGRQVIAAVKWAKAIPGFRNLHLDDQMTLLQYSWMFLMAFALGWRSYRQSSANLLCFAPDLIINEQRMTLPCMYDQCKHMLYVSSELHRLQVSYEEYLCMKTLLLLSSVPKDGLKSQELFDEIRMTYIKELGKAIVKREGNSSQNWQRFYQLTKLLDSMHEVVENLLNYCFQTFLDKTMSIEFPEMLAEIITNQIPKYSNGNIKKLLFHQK
Sequence of Vitamin D3 receptor (Homo sapiens) (P11473 whole entry, looked up): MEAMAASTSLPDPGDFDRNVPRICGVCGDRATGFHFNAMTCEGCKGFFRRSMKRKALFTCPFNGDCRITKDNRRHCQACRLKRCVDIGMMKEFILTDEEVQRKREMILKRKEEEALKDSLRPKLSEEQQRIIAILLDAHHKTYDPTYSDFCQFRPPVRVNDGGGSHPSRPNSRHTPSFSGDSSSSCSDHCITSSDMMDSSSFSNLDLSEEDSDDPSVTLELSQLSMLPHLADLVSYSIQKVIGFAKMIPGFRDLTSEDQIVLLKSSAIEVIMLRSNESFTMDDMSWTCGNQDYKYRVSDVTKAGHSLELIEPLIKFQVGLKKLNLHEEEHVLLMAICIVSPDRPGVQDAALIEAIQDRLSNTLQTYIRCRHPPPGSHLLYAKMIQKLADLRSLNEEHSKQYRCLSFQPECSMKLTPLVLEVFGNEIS
Sequence of Bile acid receptor (Homo sapiens) (Q96RI1 whole entry, looked up): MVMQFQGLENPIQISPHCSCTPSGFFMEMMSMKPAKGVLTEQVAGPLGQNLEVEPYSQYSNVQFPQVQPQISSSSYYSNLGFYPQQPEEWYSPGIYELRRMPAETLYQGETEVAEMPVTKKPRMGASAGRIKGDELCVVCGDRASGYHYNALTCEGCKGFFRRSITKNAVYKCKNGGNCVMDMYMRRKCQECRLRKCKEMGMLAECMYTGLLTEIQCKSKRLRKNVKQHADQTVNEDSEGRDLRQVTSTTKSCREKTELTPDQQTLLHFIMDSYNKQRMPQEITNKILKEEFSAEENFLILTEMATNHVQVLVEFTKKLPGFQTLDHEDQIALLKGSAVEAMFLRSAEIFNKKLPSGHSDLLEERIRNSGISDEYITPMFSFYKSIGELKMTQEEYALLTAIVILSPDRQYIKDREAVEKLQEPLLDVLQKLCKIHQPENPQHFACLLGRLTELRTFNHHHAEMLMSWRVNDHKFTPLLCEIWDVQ

Cc1cc(NS(=O)(=O)c2ccc(N)cc2)no1
inactive: outcome [1] | activation [2] 9.43% | outcome [3] | outcome [4] | outcome [5] | outcome [7] | outcome [8] | max response [10] 6.61% | activity change % (negative = inhibition) [11] -2.53% | Potency [12] | Potency [13]
12.4%: max response [6]
-9.35%: max response [9]

CO[C@@]12[C@H](COC(N)=O)C3=C(C(=O)C(C)=C(N)C3=O)N1C[C@@H]1N[C@@H]12
inactive: Potency [14]

CC(=O)CC(c1ccccc1)c1c(O)c2ccccc2oc1=O (configuration not stated)
inactive: outcome [7] | max response [10] 8.9% | activity change % (negative = inhibition) [11] 9.03% | Potency [14] | Potency [15]
2.14%: max response [6]
-2.55%: max response [9]

CC[C@H](C)C(=O)O[C@H]1C[C@@H](C)C=C2C=C[C@H](C)[C@H](CC[C@@H]3C[C@@H](O)CC(=O)O3)[C@H]21
inactive: activation [2] -4.54% | outcome [4] | outcome [5] | Potency [15] | Potency [12] | Potency [13] | Potency [16]

C[C@@H]1C[C@H]2[C@@H]3CCC4=CC(=O)C=C[C@]4(C)[C@@]3(Cl)[C@@H](O)C[C@]2(C)[C@@]1(OC(=O)c1ccco1)C(=O)CCl
active: Potency [14] 5.01 µM

COc1ccc2cc3[n+](cc2c1OC)CCc1cc2c(cc1-3)OCO2
2.18%: max response [9]
inactive: activation [2] 1.14% | outcome [4] | outcome [5] | outcome [8] | max response [10] -28% | activity change % (negative = inhibition) [11] -20.8% | Potency [14] | Potency [15] | Potency [12]

OC(Cn1cncn1)(Cn1cncn1)c1ccc(F)cc1F
-2.01%: max response [9]
-28.2%: max response [6]
inactive: activation [2] 0.0878% | outcome [3] | outcome [4] | Potency [17] | outcome [5] | outcome [7] | outcome [8] | max response [10] 6.23% | activity change % (negative = inhibition) [11] -14.2% | Potency [14] | Potency [15] | Potency [12] | Potency [13] | Potency [16]

CC(=O)[C@H]1CC[C@H]2[C@@H]3CCC4=CC(=O)CC[C@]4(C)[C@H]3CC[C@]12C
inactive: outcome [8] | Potency [15] | outcome [18]

O=C(O)c1cc(=O)[nH]c(=O)[nH]1
0.884%: max response [6]
inactive: activation [2] -4.81% | outcome [4] | outcome [7] | outcome [8] | max response [10] 5.81% | activity change % (negative = inhibition) [11] 1.95% | Potency [14] | Potency [15] | Potency [12] | Potency [13]
2.15%: max response [9]

Cc1ccnc2c1NC(=O)c1cccnc1N2C1CC1
14.9%: max response [19]
-4.35%: max response [9]
12%: max response [6]
inactive: outcome [1] | activation [2] -5.33% | outcome [3] | outcome [20] | outcome [4] | outcome [5] | outcome [7] | outcome [8] | max response [10] 11.4% | activity change % (negative = inhibition) [11] -3.97% | Potency [14] | Potency [15] | Potency [12] | Potency [13]
